Measurements taken from PubChem BioAssay (NCATS).
Results filed as inconclusive are left out. Activity calls are given as the source filed them. The call rests on the fitted dose curve; in most records, active means well fitted curve in the direction sought with a large enough effect; inconclusive means small, poorly fitted or top-dose-only effect, or another doubt; inactive means no such curve, though single readings can be large; an effect the other way counts as inactive or inconclusive.

Tests used:
[1] = Quantitative highthroughput screen to assess conditional lethalithy of NOMO1 cells grown in RPMI1640 with untreated serum (RPMI+s) (AID 1963876); further: nearly all actives have a fitted effect of over 35% in size; further: potency means the concentration at half of the fitted maximal effect;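 on viability: 100% = DMSO wells and 0% = empty wells without cells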
Outline: (§1)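 Each medium arm—HPLM with 10% dialyzed FBS, or RPMI1640 with 5 mM glucose and 10% untreated or dialyzed FBS—was screened against an 11-point, 3-fold compound titration for 48 h at 37 °C, with CellTiter-Glo luminescence as endpoint.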

[2] = Quantitative highthroughput screen to assess conditional lethalithy of NOMO1 cells grown in RPMI1640 with dialyzed fetal bovine serum (RPMI+ds) (AID 1963877); further: nearly all actives have a fitted effect of over 30% in size; further: potency means the concentration at half of the fitted maximal effect;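 on viability: series mostly up to about 46 µM; 100% = DMSO control wells and 0% = empty wells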
Outline: as §1

[3] = Quantitative highthroughput screen to assess conditional lethalithy of NOMO1 cells grown in Human Plasma-Like Medium with dialyzed fetal bovine serum (HPLM+ds) (AID 1963878); further: nearly all actives have a fitted effect of over 35% in size; further: potency means the concentration at half of the fitted maximal effect;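 on viability: 100% = DMSO wells and 0% = empty wells on each plate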
Outline: as §1

[4] = Quantitative highthroughput screen to assess conditional lethalithy of P12 Ichikawa cells grown in Human Plasma-Like Medium with dialyzed fetal bovine serum (HPLM+ds) (AID 1963879); details: Potency: viability; further: nearly all actives have a fitted effect of over 35% in size; further: potency means the concentration at half of the fitted maximal effect; on viability: series mostly up to about 46 µM
Outline: as §1

[5] = Quantitative highthroughput screen to assess conditional lethalithy of P12 Ichikawa cells grown in RPMI1640 with dialyzed fetal bovine serum (RPMI+ds) (AID 1963880); details: Potency: P12-Ichikawa viability; further: nearly all actives have a fitted effect of over 35% in size; further: potency means the concentration at half of the fitted maximal effect;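 on viability: 100% = DMSO wells and 0% = empty wells on each plate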
Outline: as §1

[6] = Quantitative highthroughput screen to assess conditional lethalithy of P12 Ichikawa cells grown in RPMI1640 with untreated serum (RPMI+s) (AID 1963881); details: Potency: viability; further: nearly all actives have a fitted effect of over 35% in size; further: potency means the concentration at half of the fitted maximal effect;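 on viability: series mostly up to about 46 µM; 100% = DMSO wells and 0% = empty wells without cells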
Outline: as §1

[7] = Quantitative highthroughput screen to assess conditional lethalithy of SEM cells grown in Human Plasma-Like Medium with dialyzed fetal bovine serum (HPLM+ds) (AID 1963882); further: nearly all actives have a fitted effect of over 35% in size; further: potency means the concentration at half of the fitted maximal effect; on viability: series mostly up to about 46 µM
Outline: as §1

[8] = Quantitative highthroughput screen to assess conditional lethalithy of SEM cells grown in RPMI1640 with dialyzed fetal bovine serum (RPMI+ds) (AID 1963884); further: nearly all actives have a fitted effect of over 35% in size; further: potency means the concentration at half of the fitted maximal effect;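 on viability: series mostly up to about 46 µM; 100% = DMSO control wells and 0% = empty wells without cells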
Outline: as §1

[9] = Quantitative highthroughput screen to assess conditional lethalithy of SEM cells grown in RPMI1640 with unreated serum (RPMI+s) (AID 1963883); further: nearly all actives have a fitted effect of over 35% in size; further: potency means the concentration at half of the fitted maximal effect;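 on viability: 100% = DMSO wells and 0% = empty wells without cells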
Outline: as §1

[10] = Cellular viability qHTS for adrenocortical cancer (ACC) cell line SW-13 (AID 1963989); details: SW-13 ACC cells viability, CellTiter-Glo, 48 h; activity (max response): hits give low values;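 further: cells grown in serum-free medium with ITS supplement; on the % scale 0 is the no-effect control and ±100 the full control effect; nearly all actives have a fitted effect of over 65% in size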
Outline: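 48 h treatment, SW-13 in ITS/DMEM serum-free; doses up to 46 uM; readout CellTiter-Glo luminescence; curve fit four-parameter logistic.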

[11] = Cellular viability qHTS for adrenocortical cancer (ACC) cell line NCI-H295R (AID 1963990);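 further: 0% = DMSO only wells and -100% = full killing with cytotoxic reference compound; nearly all actives have a fitted effect of over 60% in size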
Outline: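 Compound titrations (up to 46 uM final) are applied to NCI-H295R cultures for 48 h at 37C. Viable cell number is estimated by CellTiter-Glo signal, normalised to DMSO and doxorubicin controls.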

CC(C=CC1=C(C)CCCC1(C)C)=CC=CC(C)=CC(=O)Nc1ccc(O)cc1
active: Potency [1] 30300 nM | Potency [2] 17100 nM | Potency [3] 15200 nM | Potency [4] 6.05 µM | Potency [5] 2.7 µM | Potency [6] 6.05 µM | Potency [7] 3.4 µM | Potency [8] 3030 nM

CCN(CC)CCOc1ccc(C(=C(Cl)c2ccccc2)c2ccccc2)cc1
inactive: Potency [1] | Potency [2] | Potency [3] | Potency [4] | Potency [7] | Potency [9] | Potency [8]
active: Potency [5] 20.9 µM

CC=C1C2C=C(C)CC1(N)c1ccc(=O)[nH]c1C2 (stereo not drawn)
inactive: Potency [1] | Potency [2] | Potency [3] | Potency [4] | Potency [5] | Potency [6] | Potency [9] | Potency [8]

CS(=O)(=O)c1ccc(C(=O)Nc2ccc(Cl)c(-c3ccccn3)c2)c(Cl)c1
inactive: Potency [1] | Potency [2] | Potency [3] | Potency [4] | Potency [5] | Potency [6] | Potency [7] | Potency [8] | activity (max response) [10] -0.792% | Potency [11]

COc1cc(C)c(C=CC(C)=CC=CC(C)=CC(=O)O)c(C)c1C
inactive: Potency [1] | Potency [2] | Potency [3] | Potency [4] | Potency [5] | Potency [6] | Potency [7] | Potency [8]

O=C(NNC(=O)c1ccc(CNS(=O)(=O)c2ccc(F)c(Cl)c2)cc1)c1ccccc1
inactive: Potency [1] | Potency [2] | Potency [3] | Potency [4] | Potency [5] | Potency [7] | Potency [9]

Nc1ccn(C[C@@H](CO)OCP(=O)(O)O)c(=O)n1
inactive: Potency [1] | Potency [2] | Potency [3] | Potency [4] | Potency [5] | Potency [6] | Potency [8] | activity (max response) [10] -11.5% | activity change, negative = viability loss [11] 1.71% [at 9.17 µM]

CO[C@H]1C=CC=C(C)C(=O)NC2=CC(=O)C(NCCN(C)C)=C(C[C@@H](C)C[C@H](OC)[C@@H](O)[C@@H](C)C=C(C)[C@@H]1OC(N)=O)C2=O
active: Potency [1] 743 nM | Potency [2] 662 nM | Potency [3] 662 nM | Potency [4] 4.69 µM | Potency [5] 0.935 µM | Potency [7] 0.166 µM | Potency [9] 148 nM | Potency [8] 118 nM

CCOc1ccc(Cc2cc([C@@H]3O[C@H](CO)[C@@H](O)[C@H](O)[C@@H]3O)ccc2Cl)cc1
inactive: Potency [1] | Potency [2] | Potency [3] | Potency [4] | Potency [5] | Potency [7] | Potency [9] | Potency [8]

C=C1c2cccc(O)c2C(O)=C2C(=O)[C@@]3(O)C(O)=C(C(N)=O)C(=O)[C@@H](N(C)C)[C@@H]3[C@@H](O)[C@H]12
inactive: Potency [1] | Potency [2] | Potency [3] | Potency [4] | Potency [5] | Potency [6] | Potency [7] | Potency [8] | Potency [11]

O=C(C=CC#Cc1cccc(NS(=O)(=O)c2ccccc2)c1)NO
active: Potency [1] 3720 nM | Potency [2] 3320 nM | Potency [3] 3320 nM | Potency [4] 2.35 µM | Potency [5] 2.09 µM | Potency [6] 2.09 µM | Potency [7] 2.64 µM | Potency [8] 2350 nM

CC(=O)[C@H]1CC[C@H]2[C@@H]3CCC4=CC(=O)CC[C@]4(C)[C@H]3CC[C@]12C
inactive: Potency [1] | Potency [2] | Potency [3] | Potency [4] | Potency [5] | Potency [7] | Potency [9]

CCNC(=O)[C@H]1O[C@@H](n2cnc3c(N)nc(NCCc4ccc(CCC(=O)O)cc4)nc32)[C@H](O)[C@H]1O
inactive: Potency [1] | Potency [2] | Potency [3] | Potency [4] | Potency [5] | Potency [6] | Potency [7] | Potency [8]

C[C@@H](Cc1cc2c(c(C(N)=O)c1)N(CCCO)CC2)NCCOc1ccccc1OCC(F)(F)F
inactive: Potency [1] | Potency [2] | Potency [3] | Potency [4] | Potency [5] | Potency [7] | Potency [9] | Potency [8]

C[C@]12CC[C@@H]3c4ccc(O)cc4CC[C@H]3[C@H]1[C@@H](O)[C@@H](O)[C@H]2O
inactive: Potency [1] | Potency [2] | Potency [3] | Potency [4] | Potency [5] | Potency [6] | activity (max response) [10] -1.98% | Potency [11]

CS(=O)(=O)c1ccc(Oc2cc(F)cc(C#N)c2)c2c1[C@H](O)C(F)(F)C2
inactive: Potency [1] | Potency [2] | Potency [3] | Potency [4] | Potency [5] | Potency [6] | activity (max response) [10] 10.8% | Potency [11]

COc1cccc(N(C)C(=S)Oc2ccc3c(c2)CCCC3)n1
inactive: Potency [1] | Potency [2] | Potency [3] | Potency [4] | Potency [5] | Potency [7] | Potency [9]

CCOc1cc2ncc(C#N)c(Nc3ccc(OCc4ccccn4)c(Cl)c3)c2cc1NC(=O)C=CCN(C)C
active: Potency [1] 526 nM | Potency [2] 935 nM | Potency [3] 332 nM | Potency [4] 0.59 µM | Potency [5] 1.05 µM | Potency [6] 1.05 µM | Potency [9] 148 nM | Potency [8] 296 nM

O=C(C=Cc1ccc(CN(CCO)CCc2c[nH]c3ccccc23)cc1)NO
active: Potency [1] 590 nM | Potency [2] 743 nM | Potency [3] 590 nM | Potency [4] 0.418 µM | Potency [5] 0.418 µM | Potency [6] 0.332 µM | Potency [9] 264 nM | Potency [8] 296 nM
